Measured values reported in PubChem BioAssay AID624297 (National Center for Advancing Translational Sciences (NCATS), 2012).
Where “and” joins values, the source holds several entries; their conditions need not be identical. Identical values can stand only once. Out of some 340,000 compounds screened, about 6,200 (1.8%) were called active. Entries that show only a call come without a potency. About 10% were inconclusive and are not listed. The sample as a whole holds a higher share of actives than the screen did. A number with no mark means an inactive call. The call rests on the fitted dose curve; in most records, active means well fitted activation curve with a large enough effect; inconclusive means small, poorly fitted or top-dose-only effect; inactive means no such curve, though single readings can be large or run the other way.

assay: A quantitative high throughput screen for small molecules that induce DNA re-replication in SW480 colon adenocarcinoma cells.; further: nearly all actives have a fitted effect of over 55% in size; conditions: Hoechst DNA content imaging, 48 h; series mostly up to 46.1 µM
Method in brief: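 Per well, 250 cells were exposed to pinned compound for 48 hr. Nuclear DNA was visualised with Hoechst (40 min, 37 C) and total object intensity recorded by fluorescence scanning.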
Potency means the concentration at half of the fitted maximal effect.

SMILES	Potency	re-replication activation
COc1cc(NC(=O)COC(=O)c2cc(S(=O)(=O)N3CCOCC3)ccc2F)cc(OC)c1	inactive	–
O=[N+]([O-])c1ccc(C=NN=Cc2ccc([N+](=O)[O-])cc2)cc1	inactive	–
NS(=O)(=O)c1ccc(NC(=O)COC(=O)c2c3c(nc4ccccc24)/C(=C\c2ccc4c(c2)OCO4)CCC3)cc1	7.31 µM (active) and 11.6 µM (active)	–
C=CC[C@@H](Cc1ccc(F)cc1)C(=O)OC[C@H]1CCCN1C(=O)[C@H](CC=C)CC(=O)N(CCO)Cc1ccccc1	inactive	–
Cc1nc(N)nc(Cl)c1CCC1OCCO1	inactive	–
Cc1cccc(C2=N/C(=C/c3cccs3)C(=O)O2)c1	4.61 µM (active)	–
Cc1ccccc1NC(=O)c1cc(S(=O)(=O)Nc2cccc(C(=O)O)c2)ccc1Cl	inactive	–
Cc1cc(N2CCCC2)ccc1NC(=O)COc1ccc(Cl)cc1	inactive	–
Cc1cccn2c(=O)c3cc(C(=O)NCC4CCCO4)c(=N)n(Cc4ccc(F)cc4)c3nc12 (centres undefined)	8.2 µM (active)	–
O=C(COC(=O)c1c2c(nc3ccccc13)/C(=C\c1cccs1)CCC2)Nc1ccccc1Cl	14.6 µM (active) and 13 µM (active)	–
COc1cccc(/C=N/Nc2ccc(S(=O)(=O)Nc3ccccc3C(=O)O)cc2[N+](=O)[O-])c1O	inactive	–
Cc1ccc(NC(=O)C2CCC(C(C)(C)C)CC2)cc1S(=O)(=O)N1CCOCC1 (centres undefined)	14.6 µM (active)	–
O=C(Cn1cnc2ccccc2c1=O)NNC(=O)c1ccccc1F	inactive	–
COC(=O)CC(CC(=O)OC)n1cccc1	inactive	–
COc1ccc(C2=NOC(C(=O)NCc3ccco3)C2)cc1OC (centres undefined)	13 µM (active)	–
COc1cc(/C=C/CNC[C@H]2O[C@@H](n3cnc(C(N)=O)n3)[C@H](O)[C@@H]2O)ccc1O	inactive	–
O=C(C(=O)N1CCc2ccccc2C1)c1c[nH]c2ccccc12	4.11 µM (active)	–
CC1CC(C)CN(CC(=O)N2c3ccccc3CCc3ccccc32)C1 (centres undefined)	inactive	–
Cc1cccc(N(CC(=O)N=Nc2c(O)[nH]c3ccccc23)S(C)(=O)=O)c1C	inactive	–
O=C(NN=CC=Cc1ccccc1)C(O)C(O)C(=O)NN=CC=Cc1ccccc1 (centres undefined)	inactive	–
CC(=O)c1ccc2c(c1)c1ccccc1n2CC(C)C	inactive	–
COC1=CC(=O)OC(c2ccc(OC)cc2)C1 (centres undefined)	inactive	–
COc1ccc(CC(=O)N[C@@H]2c3cc(OC)c(OC)cc3C[C@H]2OCc2ccccc2)cc1	inactive	–
CC(C)[C@@H](C(=O)OCC(=O)c1ccc2c(c1)NC(=O)CO2)N1C(=O)c2ccccc2C1=O	inactive	–
CCCCNC1(C#N)CCN(Cc2ccccc2)CC1	inactive	–

SMILES	Potency	re-replication activation
O=C(Cc1cccc2ccccc12)NCCC1=CCCCC1	inactive	–
CC[C@]12c3[nH]c4cc(CCC(=O)N(C)C)ccc4c3CCN1C(=O)[C@@H](CC(=O)NCCCn1ccnc1)C[C@@H]2C(=O)N1CCN(C(=O)C2CC2)CC1	inactive	–
CCOC(=O)c1sc(NC(=O)COc2ncnc3ccccc23)c(C(=O)OCC)c1C	inactive	–
CC1(C)CC(=O)C(CC(=O)N2CCC(Cc3ccccc3)CC2)C(=O)C1	inactive	–
Cc1c[n+]([O-])ccc1[N+](=O)[O-]	inactive	–
COC(=O)Nc1nc2ccc(Sc3ccccc3)cc2[nH]1	640 nM (active) and 2.06 µM (active)	–
Cc1ccc(S(=O)(=O)/N=C(/Nc2ccc3[nH]c(=O)[nH]c3c2)c2ccccc2)cc1	inactive	–
O=C(c1cc(=O)c2ccccc2o1)N1CCN(c2ccccc2)CC1	inactive	–
Oc1c(C(c2ccccn2)N2CCOCC2)ccc2cccnc12 (centres undefined)	inactive	–
Cc1ccc(C(=O)COc2cccc(NC(=O)c3ccco3)c2)cc1	inactive	–
O=C(NCc1ccccc1)c1cccc(NC(=O)C2CCCCC2)c1	–	-9.55% [at 9.22 µM]
CC(C)n1cnc2c(NCc3ccccc3)cc(OCC3CCN(C)CC3)cc21	inactive	–
COc1ccc(O)c(C=Nc2cc(C)on2)c1	inactive	–
CCN(CC)c1ccc(/C=N/Nc2nc(C)cc(C)n2)c(O)c1	8.2 µM (active)	–
O=C(NC1CCCC1)C(=O)c1c[nH]c2ccccc12	inactive	–
COc1cc2c(cc1OC)CN(C(=O)c1cc(=O)c3ccccc3o1)CC2	13 µM (active)	–
CC[C@]1(C(=O)OC)[C@H]2C(=O)N(C)C(=O)[C@H]2[C@H]2CN(C)C(=NCc3ccccc3)N21	inactive	–
COc1ccc(C(=O)OCc2cc(=O)n3ccsc3n2)cc1F	inactive	–
CCOC(=O)C(C)n1cnc2c(nnn2-c2cccc(OC)c2)c1=O (centres undefined)	inactive	–
NNC(=O)c1ccc(Cl)cc1Cl	inactive	–
O=c1nc(NO)ccn1C1CCCO1 (centres undefined)	inactive	–
C[C@H](CO)N1C[C@H](C)[C@H](CN(C)CC2CC2)Oc2ccc(NC(=O)CCN3CCOCC3)cc2C1=O	inactive	–
Cc1ccc(C(=O)CNc2ccc(F)cc2)cc1	inactive	–
O=C(Nc1ccc2ccccc2c1[N+](=O)[O-])c1ccccc1	inactive	–
